Measured values from PubChem BioAssay (NCI).
The panel holds about 83,000 compounds, 20% with a hit somewhere; the sample as a whole holds those more often.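 48-hour exposure, single concentration, 96-well plates; percent growth endpoint where 0 means no net growth. Active: below 10.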 A number with no mark means an inactive call. The source made the active and inactive calls.

What was measured:
Experiment in all cases: NCI-60 one-dose screen, 48 h (100 = growth as untreated, 0 = no growth, -100 = all killed)
Details in all cases: 10 µM unless noted
[1] = system: T-47D breast
[2] = system: BT-549 breast
[3] = system: MDA-MB-435 melanoma
[4] = system: SW-620 colon
[5] = system: MCF7 breast
[6] = system: HCT-116 colon
[7] = system: HCC-2998 colon
[8] = system: KM12 colon

| SMILES | growth [1] | growth [2] | growth [3] | growth [4] | growth [5] | growth [6] | growth [7] | growth [8] |
| --- | --- | --- | --- | --- | --- | --- | --- | --- |
| N#C/C(=C\c1ccc(Br)cc1)c1cc2ccccc2[nH]1 | 74.7% | 97% | 99.1% | 93.4% | 62.2% | 84.7% | 101% | 90.7% |
| Clc1ccc(-c2cn3ccsc3n2)c(Cl)c1Cl | 31.7% | 86.3% | 96.6% | 96.8% | 0.866% (active) | 91.7% | 92.5% | 98.1% |
| NC(=O)OCCn1cc(-c2nc(-c3c[nH]c4ncccc34)cs2)c2ccccc21 | 44.7% | 32.8% | -33.4% (active) | 8.68% (active) | 18.3% | 30.8% | 71.7% | 23% |
| CCCCCCCCCCCCCCCCCCOc1ccccc1CC(=O)NCC[N+]1(C)CCOCC1 | 62.3% | 39.8% | 76% | 79.2% | 69% | 61.8% | 31.1% | 5.07% (active) |
| C#CC#CC#CC#CC#CC#CC#CC#CC[C@H]1OC[C@H](COC(=O)O[C@@H](C(=O)O[C@H]2C[C@@]3(O)[C@@H](OC(=O)c4ccccc4)[C@@H]4[C@]5(OC(C)=O)CO[C@@H]5C[C@H](O)[C@@]4(C)C(=O)[C@H](OC(C)=O)C(=C2C)C3(C)C)[C@@H](NC(=O)c2ccccc2)c2ccccc2)O1 | 40.6% | 53.2% | -57.8% (active) | 38% | 24.4% | 15.5% | 38.2% | 18% |
| O=C(/C=C/C12c3ccccc3C(c3ccccc31)C1C(=O)NC(=O)C12)c1ccc(F)cc1 (stereo not given) | 12.2% | 2.77% (active) | -12.8% (active) | 4.25% (active) | 11.8% | -18.6% (active) | 10.9% | 8.33% (active) |
| CCOC(=O)N1CCN(S(=O)(=O)c2oc(-c3ccc(Cl)cc3)nc2C#N)CC1 | 65.4% | 92.2% | 98.6% | -49% (active) | 62.2% | 14.1% | 104% | 108% |
| O=C(/C=C/c1ccccc1)Nc1ncc(Cc2ccccc2)s1 | 26.1% | 42.9% | -40.9% (active) | 24.6% | 17.2% | 11.6% | 11.9% | 6.06% (active) |
| C=NNc1ccccc1 | 90.6% | 91.6% | 105% | 102% | 83.3% | 80.7% | 94.5% | 80.5% |
| CCCCCCCC/C=C\CCCCCCCCOc1ccccc1CC(=O)NCC[N+]1(C)CCCCC1 | 59.9% | 47.9% | 41.5% | 61.1% | 80% | 48.2% | 57.5% | 22.5% |
| O=C(O)CCCc1cnc2c3sccc3nc(SCc3c(Cl)cccc3Cl)n12 | 24.9% | 44.8% | 6.44% (active) | 27.3% | 26.5% | 21.7% | 81.1% | 21.7% |
| C=CC(=O)NCCOc1cccc(Nc2cc(NCCCNC(=O)C3CCC3)c(Br)cn2)c1 | -10.5% (active) | -59.5% (active) | -1.47% (active) | 2.26% (active) | 1.91% (active) | 4.97% (active) | -43.7% (active) | 5.83% (active) |
| COC(=O)/C=C1/SC(=Nc2cccc(Cl)c2)N(CCc2c[nH]c3ccc(O)cc23)C1=O | 12.6% | 0.746% (active) | 15.9% | 0.219% (active) | 15.9% | -33% (active) | 2.25% (active) | 18.9% |
| COc1ccc(/C(C)=C(\c2ccc(Cl)cc2)c2ccc(OCCN3CCCC3)cc2)cc1 | 45.9% | 57.9% | 39.2% | 25.1% | 13% | 23.6% | 87% | 24.5% |
| CN1CCN(Cc2cc(NC(=O)c3cccc(C#Cc4cccc5[nH]nc(N)c45)c3)cc(C(F)(F)F)c2)CC1 | 49% | 46% | -21.4% (active) | -45.2% (active) | -23.4% (active) | -86.8% (active) | -70.9% (active) | 13.7% |
| COc1ccc2nc(Cl)c(/C=C/C(=O)c3ccc(NC(=O)CSc4nnc(-c5ccc(Cl)c(Cl)c5)n4-c4ccccc4)cc3)cc2c1 | 83.5% | 80% | 95.6% | 92.3% | 82.5% | 68.6% | 105% | 98.4% |
| N#Cc1c(-c2ccccc2)cc(-c2ccccc2)n(CCCC(=O)NO)c1=O | 18.7% | 53.9% | -12.4% (active) | 17.3% | 22.5% | 7.06% (active) | 47.4% | 24.9% |
| Nc1nc(C(=O)N/N=C/c2ccc(N3CCOCC3)cc2)nn1-c1ccc(S(N)(=O)=O)cc1 | 108% | 116% | 104% | 99.9% | 103% | 101% | 104% | 103% |
| CCOC(=O)c1c2c(n3ccccc13)C(=O)c1ncccc1C2=O | 41.8% | 31.6% | 39.8% | 21.9% | 5.14% (active) | 0.586% (active) | 38.2% | 24.1% |
| CCOC(=O)c1c(C)nc2c(c1N)CC(=O)N2Cc1cc(OC)c(OC)c(OC)c1 | 28.7% | 48.7% | 4.24% (active) | 33.4% | 26.9% | 20.5% | 65.6% | 30.1% |
| CCn1cc(C(=O)NN=C2CCCCCC2)c(=O)c2ccc(C)nc21 | 77.2% | 83% | 83.9% | 91.2% | 77.2% | 77.7% | 99.1% | 87.6% |
| COCC[C@H]1CCC/C=C/[C@@H]2C[C@H](O)C[C@H]2[C@H](O)/C=C/C(=O)O1 | -10.9% (active) | 5.84% (active) | 9.56% (active) | -20.8% (active) | -8.53% (active) | -66.7% (active) | 2.4% (active) | -51.4% (active) |
| O=C(CBr)CN1C(=O)c2ccccc2C1=O | 93.9% | 111% | 103% | 109% | 97.7% | 102% | 98.8% | 97.6% |
| CN1CCN(c2ccc3c(c2)nc(NNC(=O)c2cnccn2)c2cccn23)CC1 | 37.9% | 41.2% | 32.6% | 34.1% | 13.8% | 23.1% | 47.8% | 19.3% |
| COc1ccc2nc3ccccc3c(NCc3ccccc3)c2c1 | 35.3% | 50.3% | 33.8% | 19.5% | 4.29% (active) | 14.8% | -35.5% (active) | 36.5% |
| CCOC(=O)c1c(NC(=O)c2ccc(OC)cc2)sc2c(CN(C)C)c(O)ccc12 | 77.3% | 95.5% | 68.8% | 70.4% | 70.4% | 51.3% | 23.1% | 81.8% |
| Oc1c(CN2CCCC2)cc(COCc2ccccc2)c2cccnc12 | 5.66% (active) | 27.2% | 33.5% | 22.3% | 10% (active) | 9.16% (active) | 49.7% | 28.7% |
| COc1cccc(C(=O)OCC(O)C(=O)NC23CC4CC(CC(C4)C2)C3)c1 (stereo not given) | 98.3% | 102% | 97.6% | 99.6% | 89.1% | 96.7% | 105% | 108% |
| CCOC(=O)c1c(-c2ccccc2)n2c(=O)cc(C)c3c(O)c(O)cc1c32 | 55% | 89.8% | 79.7% | 55.4% | 29.9% | 24.5% | 61.3% | 64.3% |
| C=CCn1c(SCC(=O)Nc2ccc(C(=O)/C=C/c3cc(OC)c(OC)c(OC)c3)cc2)nnc1-c1cc(-c2ccc(OC)cc2)nc2ccccc12 | 84.9% | 90.1% | 100% | 90.8% | 64.4% | 67.8% | 107% | 94% |
